Measured values: PubChem BioAssay (NCI)
The panel holds about 79,000 compounds, 15% with a hit somewhere; the sample as a whole holds those more often. Cut-off read from the data, not from the text of the source: active = growth inhibition above about 70%; inactive = the rest.

Columns and labels:
[1] = NCI Yeast Anticancer Drug Screen. Data for the rad50 strain (AID 155);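 note: 0% = growth of vehicle-only cultures of the same strain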; settings: S. cerevisiae rad50 strain growth inhibition; at 50.0 µM; active compounds read high
Summary of the method: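 Compounds were tested on a yeast strain with an engineered DNA damage repair alteration; the reported value is growth inhibition normalised to vehicle treatment.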

[2] = NCI Yeast Anticancer Drug Screen. Data for the mec2-1 strain (AID 157); settings: S. cerevisiae mec2-1 strain, at 50.0 µM, active compounds read high
Summary of the method: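 Strain: mec2-1 (DNA repair/cell cycle alteration). Compound exposure, then growth measured; inhibition expressed relative to vehicle.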

[3] = NCI Yeast Anticancer Drug Screen. Data for the sgs1 mgt1 strain (AID 161);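 note: 0% = growth of cultures given vehicle only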; settings: S. cerevisiae sgs1 mgt1 strain, at 50.0 µM, active compounds read high
Summary of the method: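 Read-out: growth inhibition vs vehicle controls. Cells: mutant yeast strain deficient in DNA damage repair.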

[4] = NCI Yeast Anticancer Drug Screen. Data for the cln2 rad14 strain (AID 165);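 note: 0% = growth equal to vehicle treated cultures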; settings: S. cerevisiae cln2 rad14 strain, at 50.0 µM, active compounds read high
Summary of the method: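 Compounds are applied to the cln2 rad14 yeast strain, and growth is then compared with that of vehicle-treated cultures to give inhibition.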

[5] = NCI Yeast Anticancer Drug Screen. Data for the bub3 strain (AID 167); settings: S. cerevisiae bub3 mutant strain, at 50.0 µM, active compounds read high
Summary of the method: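 Growth of a checkpoint-deficient yeast mutant is measured after compound exposure. Values represent inhibition relative to vehicle.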

[6] = NCI Yeast Anticancer Drug Screen. Data for the mlh1 rad18 strain (AID 175); settings: S. cerevisiae mlh1 rad18 strain growth inhibition; at 50.0 µM; active compounds read high
Summary of the method: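 Read-out is yeast growth inhibition, calculated against vehicle-only controls. The compound was applied to a strain engineered with DNA damage repair alterations.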

Measured: growth inhibition

C=C1C(=O)OC2/C=C(\C)C(OC(C)=O)C3OC3C(C)(O)CC(OC(=O)/C(C)=C/C)C12 (stereo not drawn)
inactive: [1] 3.35% | [2] 2.2% | [3] -15.4% | [4] -5.2% | [5] -29.7% | [6] -13.1%

Nc1ccc(Cl)cc1C(=O)Oc1ccccn1
inactive: [1] 6.9% | [2] -0.65% | [3] -6.25% | [4] -0.4% | [5] -5.5% | [6] -0.7%

CCCCCCCCCCCCCCCCOC(=O)/C=C/c1ccccc1
inactive: [1] -8.35% | [2] -2.35% | [3] -7.45% | [4] -8.55% | [5] -12.3% | [6] 9.1%

O=C(O)c1ccccc1C(=O)c1ccc(Br)cc1
inactive: [1] 8.4% | [2] -20.7% | [3] 10.8% | [4] 14.6% | [5] -3.45% | [6] 10.1%

O=Cc1c(Cl)c(Cl)c(Cl)c(Cl)c1Cl
inactive: [1] -2.3% | [2] 6.3% | [3] 16.9% | [4] -39.6% | [5] 4.6% | [6] 51.1%

C[C@H]1C(=O)CCC2[C@]3(C)CC4OC(=O)C5(CC[C@@]6(C)CCC(C)(C)CC6C45C)C3CC[C@@]21C (stereo partly drawn)
inactive: [1] -0.7% | [2] -7.25% | [3] -25.9% | [4] -3.65% | [5] -34.9% | [6] -15%

O=C1C=CC(=O)c2c1ccc1c3ccccc3n(CCCCCn3c4ccccc4c4ccc5c(c43)C(=O)C=CC5=O)c21
inactive: [1] -20.8% | [2] -9.85% | [3] -18.2% | [4] 0.8% | [5] -28.4% | [6] -19%

Cc1cccc(Cl)c1OCC(=O)O
inactive: [1] -1.25% | [2] -8.55% | [3] -1.95% | [4] -35.8% | [5] -20.8% | [6] -13.2%

Nc1ccn(CCO)c(=O)n1
inactive: [1] -3.95% | [2] 2.05% | [3] -23.2% | [4] -0.8% | [5] -5.3% | [6] -7.95%

CCOC(=O)CC(C)C1(C=O)CCCCC1=O (stereo not drawn)
inactive: [1] -3.2% | [2] -30.3% | [3] -11.7% | [4] 7.25% | [5] -19.5% | [6] -17.4%

Clc1ccccc1C=NCCN=Cc1ccccc1Cl
inactive: [1] -1.75% | [2] -14.8% | [3] -3.5% | [4] 0.5% | [5] 3.4% | [6] 1.15%

N#CC12CCC(CC1)CC2Cl (stereo not drawn)
inactive: [1] -15.7% | [2] 8.45% | [3] 0.95% | [4] 4.4% | [5] 1.5% | [6] -12.7%

CCOC(=O)CC(C(=O)OCC)c1ccccc1 (stereo not drawn)
inactive: [1] -3.4% | [2] 10.2% | [3] -5.4% | [4] -6.35% | [5] 9.85% | [6] -19.4%

COc1cccc(C2OC(N)=C(O)C2=O)c1 (stereo not drawn)
inactive: [1] -10.8% | [2] 1.9% | [3] 3.6% | [4] -11.2% | [5] 2.45% | [6] 22.2%

CC(C)C(=O)Oc1cc2c(=O)oc3c(OC(=O)C(C)C)c(OC(=O)C(C)C)cc4c(=O)oc(c1OC(=O)C(C)C)c2c34
inactive: [1] 40.1% | [2] 12.6% | [3] 25.6% | [4] 13.7% | [5] 31.6% | [6] 48.5%

CC(C)(C)C1CCC2c3c([nH]c4ccccc34)C3C(=O)N(c4ccccc4[N+](=O)[O-])C(=O)C3C2C1 (stereo not drawn)
inactive: [1] -16.9% | [2] -24.1% | [3] -18.6% | [4] 4.8% | [5] -15.3% | [6] -26.6%

N#Cc1c(-c2ccco2)c2c(n(C3OC(CO)C(O)C(O)C3O)c1=S)CCCC2 (stereo not drawn)
inactive: [1] -12.3% | [2] 6.9% | [3] 15.7% | [4] -7.75% | [5] 5% | [6] 14.8%

CCC(=O)C(=O)C1CCCCC1=O (stereo not drawn)
inactive: [1] -2.4% | [2] -3.8% | [3] -2.5% | [4] -9.05% | [5] -17.6% | [6] -0.05%

Clc1ccccc1/C=C(/c1ccccc1)c1ccccn1
inactive: [1] 37.5% | [2] 12.3% | [3] 23.3% | [4] -8.85% | [5] 29.9% | [6] 15.8%

C[N+](C)(C)C1C2(CCCCC2)NC(=O)C12CCCCC2 (stereo not drawn)
inactive: [1] 5.6% | [2] -0.75% | [3] -11.5% | [4] -3.1% | [5] -5.85% | [6] -2.9%

O=C(COc1ccccc1)NCc1ccc(Cl)cc1
inactive: [1] 2.4% | [2] 2.05% | [3] 5.8% | [4] 7.15% | [5] 26.9% | [6] 21.9%

O=C(NC(Cc1cnc[nH]1)C(=O)N1CCCC1)C1CCCC1 (stereo not drawn)
inactive: [1] -22.4% | [2] -20.4% | [3] 13.7% | [4] 6.2% | [5] 0.9% | [6] -14.3%

CNC(=S)Nc1cccc(C)c1
inactive: [1] -3.1% | [2] 2.65% | [3] 4.55% | [4] -8.55% | [5] -10.4% | [6] 4.05%

O=C(O)CCC(C(=O)O)N(Cc1ccccc1)Cc1ccccc1 (stereo not drawn)
inactive: [1] 11.4% | [2] -0.4% | [3] -1.45% | [4] 1% | [5] 7.75% | [6] 5.9%

C=CC1C(OC2OC(CO)C(O)C(O)C2O)OC=C(C(=O)OC)C1CC=O (stereo not drawn)
inactive: [1] 32.9% | [2] 11.9% | [3] 4.15% | [4] 13.4% | [5] 18.3% | [6] 32.7%

[O-][n+]1ccc(Cl)cc1
inactive: [1] -4.15% | [2] -14.8% | [3] -19% | [4] -15.2% | [5] -10.1% | [6] -9.35%

COC(=O)N/N=C/c1c[nH]c2ccccc12
inactive: [1] -5.15% | [2] -17.6% | [3] -9.65% | [4] -97% | [5] -17.4% | [6] -24.6%

CCOc1ccc(NC(=O)c2c(N/N=C/c3ccc(OC)cc3)nc(=O)[nH]c2C)cc1
inactive: [1] -14.2% | [2] -31.5% | [3] -21.6% | [4] -8.7% | [5] -15.6% | [6] -28.7%

Fc1nc(F)nc(-c2c3ccccc3c3n2CCS3)n1
inactive: [1] 1.65% | [2] 14.1% | [3] 9.1% | [4] 15.3% | [5] 4.7% | [6] 7.2%

COC(=O)CC1(C(=O)OC)Nc2ccc(Cl)cc2C(=O)O1 (stereo not drawn)
inactive: [1] -2.55% | [2] 1.85% | [3] 12.5% | [4] -19.6% | [5] -9.5% | [6] -11.8%

CC(C)c1nc2c(c(=O)o1)CCS2
inactive: [1] -5.5% | [2] -5.75% | [3] -7.9% | [4] -8.1% | [5] -1.4% | [6] -11.9%

Cc1cc(Cl)ccc1NC(=O)C(=O)Cc1nc2ccc(C(=O)c3ccccc3)cc2[nH]c1=O
inactive: [1] 5.15% | [2] -4.75% | [3] -4.85% | [4] 22.9% | [5] 26.4% | [6] 7.15%

COC(=O)C(C/C=C(\C)c1ccccc1)C(C)=O (stereo not drawn)
inactive: [1] -13.1% | [2] -23.7% | [3] -25% | [4] 19.1% | [5] -23.1% | [6] -0.35%

O=S(O)CCCCCSSCCCCSSCCCCCS(=O)O
inactive: [1] 7.6% | [2] -0.15% | [3] 11.5% | [4] 10.3% | [5] 12.8% | [6] 27.4%

CNC(=O)c1ccccc1C(=O)c1ccccc1OC
inactive: [1] 7.5% | [2] -11.7% | [3] -3.05% | [4] -25.1% | [5] 17.4% | [6] 2.15%

CCn1c(=O)c2[nH]c(Cl)nc2n(CC(C)Cl)c1=O (stereo not drawn)
inactive: [1] 19.1% | [2] -5% | [3] 6.15% | [4] 17.8% | [5] 5.35% | [6] 19.1%

O=C(Cn1ccccc1=O)c1ccc(F)cc1
inactive: [1] 9.65% | [2] -0.15% | [3] 0% | [4] -18.6% | [5] 1.7% | [6] -8.25%

Nc1ccc(C(C(=O)O)c2ccccc2)cc1 (stereo not drawn)
inactive: [1] 10.4% | [2] 15.8% | [3] 12.6% | [4] 1.4% | [5] 20.1% | [6] 10.9%
